# Source: PubChem BioAssay AID1671192 (National Center for Advancing Translational Sciences (NCATS), 2021)
# Records with an inconclusive call do not appear. A number with no mark means an inactive call. The call rests on the fitted dose curve; in most records, active means well fitted curve in the direction sought with a large enough effect; inconclusive means small, poorly fitted or top-dose-only effect, or another doubt; inactive means no such curve, though single readings can be large or run the other way.
# Biological target: Polyunsaturated fatty acid lipoxygenase ALOX15 (Homo sapiens) (UniProt P16050)
# Sequence (P16050 whole entry, looked up): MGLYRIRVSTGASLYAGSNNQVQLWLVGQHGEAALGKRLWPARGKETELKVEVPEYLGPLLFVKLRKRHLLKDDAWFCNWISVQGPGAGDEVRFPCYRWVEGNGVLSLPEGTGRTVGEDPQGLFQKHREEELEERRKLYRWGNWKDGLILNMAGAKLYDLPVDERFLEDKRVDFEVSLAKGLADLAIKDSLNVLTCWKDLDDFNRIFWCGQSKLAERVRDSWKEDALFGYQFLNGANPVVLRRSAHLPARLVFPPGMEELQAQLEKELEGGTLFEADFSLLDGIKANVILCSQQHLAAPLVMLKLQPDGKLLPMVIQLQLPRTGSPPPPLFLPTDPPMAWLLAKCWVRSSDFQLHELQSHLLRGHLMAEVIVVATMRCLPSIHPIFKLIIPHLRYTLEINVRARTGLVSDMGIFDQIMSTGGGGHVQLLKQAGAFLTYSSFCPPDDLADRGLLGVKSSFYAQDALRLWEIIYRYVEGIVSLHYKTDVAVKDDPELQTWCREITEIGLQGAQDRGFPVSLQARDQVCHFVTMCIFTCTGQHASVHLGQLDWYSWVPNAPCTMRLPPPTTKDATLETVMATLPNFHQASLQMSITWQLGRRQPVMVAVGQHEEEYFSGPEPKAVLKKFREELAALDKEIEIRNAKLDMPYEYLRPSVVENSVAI
# Assay: Counterscreen qHTS for inhibitors of human arachidonate 12S-lipoxygenase (ALOX12): ALOX15 Assay; further: 0% is about no effect
# Conditions: purified ALOX15 enzyme activity; series mostly up to 110 µM; activity change, negative = inhibition: at the top concentration
# How it was run: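 Purified human ALOX15 (15hLO-1) at 40 nM in 25 mM HEPES, 0.01% Triton X-100, pH 7.5, preincubated with compound 15 min at RT. Then 50 uM arachidonic acid for 30 min; hydroperoxide detected by Fe-xylenol orange as the 573/405 nm absorbance ratio.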
row,SMILES,"activity change, negative = inhibition"
1,COc1ccc(-n2nc3n(c2=O)CCN(C(=O)c2ccccn2)C3)cc1,-10.8% [at 146 µM]
2,CCNc1ncnc2c1CN(C1CCCNCC1)C(=O)CN2C (configuration not stated),-7.53% [at 146 µM]
3,CN(C)CC(=O)N1Cc2ccccc2CC2(CCCN(CC3CCNC3)C2)C1 (configuration not stated),-21.8%
4,C[S+](=O)([O-])N1CCCC(c2nnc3n2CCNC3)C1 (configuration not stated),-4.91% [at 146 µM]
5,CN1CCC(C(=O)N2Cc3ccccc3CC3(CCCN(CC4CCNC4)C3)C2)CC1 (configuration not stated),-33.8%
6,CCN1CCC(c2nc3ccc(F)cc3c(=O)[nH]2)CC1,-2.36% [at 146 µM]
7,CCN1CCCC12Cc1ccccc1CN(C(=O)c1ccccc1)C2 (configuration not stated),0.106%
8,O=c1[nH]c(C2CCCN(Cc3ccc(-c4ccccc4)cc3)C2)nc2ccc(F)cc12 (configuration not stated),-25.5%
9,CC(=O)N1Cc2ccccc2CC2(CCCCN2Cc2ccccn2)C1 (configuration not stated),12%
10,O=C(c1cc(C2CC2)nc2c1c(C1CCCN1)nn2-c1ccccc1)N1CCOCC1 (configuration not stated),-11.8%
11,O=C(c1ccccc1F)N1CCc2nc(C3CC3)nc(-c3ccc(Cl)cc3)c2C1,-19.9%
12,CCOc1cccc(CN2CCCC23Cc2ccccc2CNC3=O)c1 (configuration not stated),-5.5%
13,CCC(CO)Nc1ncnc2c1CN(C1CCCNC1)C(=O)CN2C (configuration not stated),-25.6%
14,O=C1NCc2ccccc2CC12CCN(Cc1cc(F)ccc1F)C2 (configuration not stated),-20.4% [at 146 µM]
15,O=c1[nH]c(C2CCCN(Cc3cccc(Cl)c3)C2)nc2ccc(F)cc12 (configuration not stated),-9.91%
16,CN1CC(=O)N(c2cccc(F)c2)Cc2c1ncnc2N1CCC(F)CC1,-12.8%
17,COc1ccc(NC2CN(C(=O)OC(C)(C)C)C2)cc1,-15.5% [at 146 µM]
18,Cc1ccc(-c2ccccc2C=O)cc1Cl,-17% [at 146 µM]
19,CN1CCCC2(Cc3ccccc3CN(C(=O)c3ccc(Cl)cc3)C2)C1 (configuration not stated),-23.7%

row,SMILES,"activity change, negative = inhibition"
1,O=C1c2ccccc2CN1C1CCN(Cc2ccsc2)CC1,-5.25% [at 146 µM]
2,N#Cc1ccccc1CN1CCCC12Cc1ccccc1CNC2=O (configuration not stated),-0.198% [at 146 µM]
3,CCc1nc2c(c(-c3ccc(OC)cc3)n1)CN([S+](=O)([O-])c1cccc(OC)c1)CC2,-24.4%
4,CN1CC(=O)N(C2CCCNC2)Cc2c(NCC3CCCCCC3)ncnc21 (configuration not stated),-11.2%
5,COc1cc(CN2CCCCC23Cc2ccccc2CNC3=O)ccc1F (configuration not stated),-15.7%
6,NCC(=O)N1Cc2ccccc2CC2(CCCCN2CC2CCOCC2)C1 (configuration not stated),-24.1%
7,O=C1Nc2ccccc2CN(CC2CC2)C12CCNCC2,-9.42%
8,CNCc1cccn1C,-3.02% [at 233 µM]
9,CC(C)CNC(=O)c1cc(C2CC2)nc2onc(C3CCCNC3)c12 (configuration not stated),-7.29% [at 146 µM]
10,FC(F)(F)c1ccc(N2C3CCC2CN(Cc2cccc(-c4cccs4)c2)C3)cc1,0.0453%
11,CNCc1ccccc1-c1ccccc1,-17.3% [at 233 µM]
12,CC(C)(C)OC(=O)N1CC(Nc2cccc(Oc3ccccc3)c2)C1,-2.09% [at 146 µM]
13,CN1CC(=O)N(C2CNC2)Cc2c(NCC3CC3)ncnc21,-14.2% [at 146 µM]
14,Cc1noc(C)c1C(=O)N1Cc2ccccc2CC2(CCCN(CC3CCNC3)C2)C1 (configuration not stated),-7.51%
15,CC(C)NC(=O)N1CCC(c2nnc3n2CCNC3)CC1,6.45% [at 146 µM]
16,CC(=O)NCCC(=O)N1Cc2ccccc2CC2(CCCN2CC2CCNCC2)C1 (configuration not stated),-22.8%
17,COc1ccc(CN2CCC3(CC(c4cccc(C(F)(F)F)c4)=NO3)C2)cc1 (configuration not stated),-15.6%
18,CN1CC(=O)N(C2CCCNCC2)Cc2c1ncnc2N1CCC(N2CCCCC2)CC1 (configuration not stated),5.5%
